The values below come from PubChem BioAssay (EPA / NIEHS).

Assay [1] can be described thus: APR_HepG2_CellLoss_72hr: Apredica 72-hour HepG2 Assay for Cell Loss (AID 2282915). The note with it: high-content imaging. The method, boiled down:
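HepG2 cells exposed 72 h to compound at 0.39–200 uM (10 concentrations, duplicate) in 0.5% DMSO. Fixed with 3.7% formaldehyde and Hoechst 33342-stained. Imaged at 20x; nuclear count gives cell number, fitted bidirectionally versus DMSO.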

Assay [2] is described as follows: APR_HepG2_P-H2AX_72hr: Apredica 72-hour HepG2 Assay for H2AX Phosphorylation (AID 2282916).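 Note: phospho-histone H2A.x immunostain intensity per cell marking DNA damage.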 Conditions: imaging, actives raise or lower the signal. The method in brief: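 Phospho-histone H2A.x immunofluorescence, multiplexed with Hoechst and c-Jun, quantified by high-content imaging. Compounds applied to HepG2 for 72 h across ten concentrations (0.39–200 uM, 0.5% DMSO), in duplicate; DMSO baseline.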

Assay [3] is described as follows: APR_HepG2_MitoMembPot_72hr: Apredica 72-hour HepG2 Assay for Mitochondrial Membrane Potential (AID 2282917). Conditions: imaging, actives raise or lower the signal. The method in brief:
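HepG2 cells dosed 72 hr with compound at 0.39–200 uM in duplicate, 0.5% v/v DMSO final. Mitochondria stained with 250 nM MitoTracker Red CMXRos for 30 min before formaldehyde fixation, imaged by high-content fluorescence; bidirectional fit versus DMSO.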

Assay [4] is described as follows: APR_HepG2_MitoticArrest_72hr: Apredica 72-hour HepG2 Assay for Mitotic Arrest (AID 2282918). The note with it: high-content imaging, actives raise or lower the signal. The method, boiled down:
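HepG2, 72 hr exposure, 0.39–200 uM in duplicate, 0.5% v/v DMSO final. Formaldehyde-fixed, Triton-permeabilized, anti-phospho-histone H3/FITC plus Hoechst. ArrayScan imaging at 20x; curves fit bidirectionally against DMSO baseline.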

Assay [5] in a line: APR_HepG2_MicrotubuleCSK_72hr: Apredica 72-hour HepG2 Assay for Microtubule CSK Stabilty (AID 2282919). Conditions: HepG2 microtubule cytoskeleton, high-content imaging, actives raise or lower the signal. The method in brief:
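HepG2, 72 hr cmpd exposure, 0.39–200 uM (10 pts, duplicate), 0.5% DMSO. 3.7% formaldehyde fix, 0.5% Triton perm, anti-alpha-tubulin/Cy5 plus Hoechst. HCS fluorescence intensity; bidirectional fit vs DMSO baseline; taxol as positive control.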

The nature of assay [6]: APR_HepG2_P-H2AX_24hr: Apredica 24-hour HepG2 Assay for H2AX Phosphorylation (AID 2282920). The note with it: high-content imaging, actives raise or lower the signal. The method, boiled down:
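HCS fluorescence imaging of phospho-H2A.x immunostain (with Hoechst 33342 nuclear counterstain) in HepG2 after 24 hr compound exposure; 10 concentrations, 0.39–200 uM, duplicate wells, 0.5% v/v DMSO. Gain or loss of signal fitted relative to DMSO baseline.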

Assay [7] can be described thus: APR_HepG2_StressKinase_72hr: Apredica 72-hour HepG2 Assay for Stress Kinase (AID 2282921). The note with it: HepG2 stress kinase (phospho-c-Jun) imaging, actives raise or lower the signal. The method in brief:
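Stress kinase signal is phospho-c-Jun immunofluorescence (1:500 primary, Cy3 secondary) in fixed, permeabilized human HepG2 cells imaged at 20x. Exposure lasted 72 hr over ten concentrations from 0.39 to 200 uM, 0.5% DMSO, in duplicate. Bidirectional fit versus DMSO.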

The nature of assay [8]: APR_HepG2_p53Act_72hr: Apredica 72-hour HepG2 Assay for p53 Activation (AID 2282923).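 Note: average cellular p53 protein immunofluorescence intensity in HepG2 cells.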 Conditions: high-content imaging, actives raise or lower the signal. The method, boiled down: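 After 72 h with compound (ten points, 0.39 to 200 uM, final DMSO 0.5% v/v), fixed HepG2 cells were labelled with sheep anti-p53 and Hoechst 33342 and imaged; gain or loss versus DMSO scored.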

Assay [9] is described as follows: APR_HepG2_MitoMass_72hr: Apredica 72-hour HepG2 Assay for Mitochondrial Mass (AID 2282924).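 Note: MitoTracker Red CMXRos stain intensity per cell imaged as mitochondrial mass.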 Conditions: high-content imaging, actives raise or lower the signal. The method in brief: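 Read-out: MitoTracker Red fluorescence intensity from automated imaging (20x, six fields per well) in human HepG2 liver cells. Dosing ran 72 hr, 0.39–200 uM, 0.5% DMSO; bidirectional curve fitting versus DMSO baseline.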

Assay [10] is described as follows: ATG_CRE_CIS: Attagene CIS-FACTORIAL HepG2 Assay for human cAMP Responsive Element (CRE) binding protein 3 (AID 2282926). Conditions: HepG2 CRE cis-reporter, Attagene multiplexed mRNA; actives raise or lower the signal. The method, boiled down: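 Readout: fluorescently labelled reporter transcripts resolved by capillary electrophoresis after RT-PCR, taken 24 h post-dosing in transfected HepG2. Endogenous transcription factor activity drives each cis-element reporter; gain or loss of signal fitted relative to DMSO control.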

A short description of assay [11]: ATG_CMV_CIS: Attagene CIS-FACTORIAL HepG2 Assay for human CMV (Internal Marker) (AID 2282928).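 Note: endpoint acts as a background internal control marker rather than a target.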 Conditions: HepG2 CMV promoter reporter, transcription factor profiling; actives raise or lower the signal. The method in brief: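 Fluorescence intensity of RT-PCR-derived reporter fragments, resolved by capillary electrophoresis, gives the signal. HepG2 liver cells bearing transfected cis-element reporters were treated 24 h; activity in either direction was fit relative to DMSO-treated controls.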

Assay [12] can be described thus: ATG_DR4_LXR_CIS: Attagene CIS-FACTORIAL HepG2 Assay for human Liver X Receptor (LXR), DR4 submotif (AID 2282929). The note with it: HepG2 Attagene DR4 cis-reporter, mRNA transcription; actives raise or lower the signal. The method, boiled down:
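The endpoint is DR4-element-driven reporter transcripts after 24 h chemical exposure of transfected HepG2 cells. These were measured via RT-PCR and capillary electrophoresis, and gain or loss of signal was fitted relative to DMSO controls.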

Assay [13] deals with Aryl hydrocarbon receptor (Homo sapiens) (UniProt P35869). Put plainly: ATG_Ahr_CIS: Attagene CIS-FACTORIAL HepG2 Assay for human Aryl Hydrocarbon Receptor (Ahr) (AID 2282930). The note with it: HepG2 AhR cis-factorial reporter transcription; actives raise or lower the signal. The method, boiled down: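 Endogenous factor activity is tracked through cis-promoter reporter units transfected into HepG2 cells. Transcript levels at 24 h are read by fluorescent RT-PCR and capillary electrophoresis, with activity in either direction scored relative to DMSO.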

Assay [14] in a line: ATG_AP_1_CIS: Attagene CIS-FACTORIAL HepG2 Assay for human Activator Protein 1 (AP-1) (AID 2282931). The note with it: HepG2 Attagene cis-factorial AP-1 reporter mRNA; actives raise or lower the signal. The method in brief:
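Readout is reporter transcript level from endogenous transcription factor activity, quantified by RT-PCR with fluorescent primer extension and capillary electrophoresis. Transiently transfected HepG2 cells, 24 h exposure. Curves fitted both directions versus DMSO.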

Assay [15] is described as follows: ATG_AP_2_CIS: Attagene CIS-FACTORIAL HepG2 Assay for human Activator Protein 2 (AP-2) (AID 2282932). Conditions: HepG2 AP-2 cis-reporter, Attagene transcription factor profiling; actives raise or lower the signal. The method in brief:
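Liver-derived HepG2 line, cis-reporter system measuring endogenous factors; 24 h dosing; reporter mRNA detected by fluorescent RT-PCR and capillary electrophoresis.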

Assay [16] is described as follows: ATG_BRE_CIS: Attagene CIS-FACTORIAL HepG2 Assay for human Bone Morphogenetic Protein (BMP) Response Element (BRE) (AID 2282933). The note with it: HepG2 BMP response element reporter, Attagene transcription factor profiling; actives raise or lower the signal. The method in brief: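 A HepG2 multiplex reporter system measured inducible reporter mRNA 24 h post-dosing. Detection: RT-PCR, 6-FAM primer extension, HpaI digestion, capillary electrophoresis. Activity fitted bidirectionally relative to DMSO.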

Assay [17] in a line: APR_HepG2_NuclearSize_72hr: Apredica 72-hour HepG2 Assay for Nuclear Size (AID 2282925). Conditions: high-content imaging, actives raise or lower the signal. The method in brief:
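Read-out: nuclear diameter from Hoechst 33342 images (ArrayScan, 20x, six fields/well), via cell-cycle image analysis. HepG2 were dosed 0.39–200 uM for 72 hr in 0.5% DMSO. Bidirectional fit relative to DMSO.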

Assay [18] deals with CCAAT/enhancer-binding protein beta (Homo sapiens) (UniProt P17676). In words: ATG_C_EBP_CIS: Attagene CIS-FACTORIAL HepG2 Assay for human CCAAT/Enhancer Binding Protein (C/EBP) beta (AID 2282927). The note with it: HepG2 Attagene cis-factorial transcription factor reporter; actives raise or lower the signal. The method, boiled down:
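HepG2, transient MRTU transfection, 24 h treatment. RT-PCR plus CE fluorescence; DMSO negative control, bidirectional fit.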

The target of assay [19] is Retinoic acid receptor alpha (Homo sapiens) (UniProt P10276). Put plainly: ATG_DR5_RAR_CIS: Attagene CIS-FACTORIAL HepG2 Assay for human Retinoic Acid Receptor Alpha (RARE), DR5 submotif (AID 2282934).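 For AC50: reporter responds to endogenous RAR alpha beta and gamma in HepG2 not RARA alone.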 The note with it: HepG2 Attagene cis-factorial RARE DR5 reporter, mRNA; actives raise or lower the signal. The method in brief: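 After 24 h of chemical exposure, transiently transfected HepG2 cells were lysed for total RNA; the DR5-regulated reporter transcript was quantified via RT-PCR and capillary electrophoresis, with activity fitted bidirectionally against DMSO.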

Assay [20] is described as follows: APR_HepG2_StressKinase_24hr: Apredica 24-hour HepG2 Assay for Stress Kinase (AID 2282922). The note with it: HepG2 stress kinase (phospho-c-Jun) imaging, actives raise or lower the signal. The method, boiled down: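 Read-out: phospho-c-Jun immunofluorescence (Cy3 secondary) quantified by high-content imaging at 20x, nuclei defined by Hoechst 33342. Human HepG2 liver cells dosed 24 hr, 0.39–200 uM, DMSO 0.5% v/v; gain or loss of signal fitted relative to DMSO.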

Each structure is given as a SMILES string. The source made the active and inactive calls. Rule for the calls: active = hit-call score of the fitted dose curve at least 0.9, where 1 is the maximum; inactive = score below 0.9.

Sequence of Retinoic acid receptor alpha (Homo sapiens) (P10276 whole entry, looked up): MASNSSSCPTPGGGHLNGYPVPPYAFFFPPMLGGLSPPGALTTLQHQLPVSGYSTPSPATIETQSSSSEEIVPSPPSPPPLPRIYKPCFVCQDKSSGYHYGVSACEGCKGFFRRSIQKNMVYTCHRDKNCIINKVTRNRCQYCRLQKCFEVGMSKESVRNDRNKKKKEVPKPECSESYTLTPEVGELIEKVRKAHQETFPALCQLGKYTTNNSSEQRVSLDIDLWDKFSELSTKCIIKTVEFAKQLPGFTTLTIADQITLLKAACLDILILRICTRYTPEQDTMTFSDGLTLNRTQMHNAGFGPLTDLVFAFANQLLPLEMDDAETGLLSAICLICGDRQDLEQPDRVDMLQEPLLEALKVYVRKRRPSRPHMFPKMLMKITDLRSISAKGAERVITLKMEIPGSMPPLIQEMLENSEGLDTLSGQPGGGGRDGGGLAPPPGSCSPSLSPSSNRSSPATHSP
Sequence of Aryl hydrocarbon receptor (Homo sapiens) (P35869 whole entry, looked up): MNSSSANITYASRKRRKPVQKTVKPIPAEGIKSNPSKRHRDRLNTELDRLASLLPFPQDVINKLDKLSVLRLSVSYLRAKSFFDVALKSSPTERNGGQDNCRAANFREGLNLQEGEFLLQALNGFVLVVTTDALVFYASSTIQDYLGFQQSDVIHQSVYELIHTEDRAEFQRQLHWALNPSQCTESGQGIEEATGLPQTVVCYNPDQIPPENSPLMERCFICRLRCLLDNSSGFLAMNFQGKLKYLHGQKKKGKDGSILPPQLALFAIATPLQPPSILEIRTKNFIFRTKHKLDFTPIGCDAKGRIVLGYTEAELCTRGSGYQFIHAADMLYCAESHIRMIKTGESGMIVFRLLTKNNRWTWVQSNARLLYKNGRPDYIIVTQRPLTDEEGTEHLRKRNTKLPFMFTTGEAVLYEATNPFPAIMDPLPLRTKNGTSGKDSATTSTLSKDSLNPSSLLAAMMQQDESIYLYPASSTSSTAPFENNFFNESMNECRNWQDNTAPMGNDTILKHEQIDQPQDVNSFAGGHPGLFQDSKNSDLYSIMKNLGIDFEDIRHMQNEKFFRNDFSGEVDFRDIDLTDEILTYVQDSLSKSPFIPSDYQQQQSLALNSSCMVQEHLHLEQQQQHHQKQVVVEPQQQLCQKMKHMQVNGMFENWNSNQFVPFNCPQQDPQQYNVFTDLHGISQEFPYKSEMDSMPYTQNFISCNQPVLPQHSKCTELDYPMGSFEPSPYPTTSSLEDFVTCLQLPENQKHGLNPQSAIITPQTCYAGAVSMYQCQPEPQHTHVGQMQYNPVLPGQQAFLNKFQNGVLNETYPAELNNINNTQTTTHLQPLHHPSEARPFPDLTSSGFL
Sequence of CCAAT/enhancer-binding protein beta (Homo sapiens) (P17676 whole entry, looked up): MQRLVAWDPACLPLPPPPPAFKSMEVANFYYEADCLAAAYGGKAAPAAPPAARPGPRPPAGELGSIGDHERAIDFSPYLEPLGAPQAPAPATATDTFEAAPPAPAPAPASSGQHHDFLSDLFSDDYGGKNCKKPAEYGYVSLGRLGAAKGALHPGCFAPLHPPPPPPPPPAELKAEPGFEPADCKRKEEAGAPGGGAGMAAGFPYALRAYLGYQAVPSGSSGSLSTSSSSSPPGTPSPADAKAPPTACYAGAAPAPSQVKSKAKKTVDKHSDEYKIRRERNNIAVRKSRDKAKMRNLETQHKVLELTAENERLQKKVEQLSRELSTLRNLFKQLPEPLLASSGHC

For `C=CCOC(=O)C(C)(C)OC(=O)c1cc(-n2c(=O)cc(C(F)(F)F)n(C)c2=O)ccc1Cl`, the concentration at half-maximal activity (AC50) – broadly, the concentration at which the activity in the assay is half-maximal – in assay [1] was 97.7 µM (active); in assay [3], 65.2 µM (active); in assay [4] it was 90.1 µM (active); in assay [5], 100 µM (active); in [10], 13.3 µM (active). Moreover, the compound was called inactive in assay [2], in assay [6], in assay [7], in assay [8], in assay [9] and in assay [11]. The outcome in assay [12], in [13], in assay [14], in [15] and in [16] was inactive.

As for `CC(C)(C)C(=O)C(Oc1ccc(Cl)cc1)n1cncn1` (stereo not given), the AC50 was 78.6 µM (active) in assay [1]; 41.9 µM (active) in assay [10]; 50 µM (active) in assay [18]; 34.7 µM (active) in assay [13]; 74.2 µM (active) in [14]; 50 µM (active) in assay [16]. Also, the AC50 in [19] was 12.8 µM (active). For the same compound, the outcome in [2], in assay [3], in assay [4], in assay [6], in assay [7] and in assay [9] was inactive. Further, the compound was classed as inactive in assay [17], in assay [11], in [12] and in assay [15].

As to `CNC(=O)N(C)c1nnc(C(C)(C)C)s1`, the outcome in [1], in assay [2], in assay [4], in [5], in [6] and in assay [7] was inactive. For the same compound, the call in [20], in assay [8], in assay [9], in assay [10], in assay [18] and in assay [11] was inactive. Further, the outcome in [12], in assay [13], in assay [14], in [15], in assay [16] and in assay [19] was inactive.

Consider `COP(=S)(OC)Oc1ccc([N+](=O)[O-])c(C)c1`, for which the AC50 in [1] is 87.9 µM (active); in assay [10], 17.8 µM (active); in assay [14], 68 µM (active); in [16], 32.7 µM (active). Also, the compound was classed as inactive in assay [2], in [3], in assay [4], in assay [5], in [6] and in [7]. Besides, the compound was classed as inactive in [9], in assay [11], in assay [12] and in assay [13].

`CCCN(CC)CC1COC2(CCC(C(C)(C)C)CC2)O1` (stereo not given): the AC50 is 69.3 µM (active) in assay [1]; 80.6 µM (active) in assay [2]; 70.2 µM (active) in assay [4]; 62.5 µM (active) in assay [5]; 13.6 µM (active) in assay [10]; 17.8 µM (active) in assay [11]. In addition, the AC50 in assay [13] was 26.1 µM (active); in [14], 19.7 µM (active); in assay [16] it was 22.2 µM (active); in assay [19] it was 2.75 µM (active). The compound was called inactive in assay [3], in [6], in assay [7], in assay [9], in assay [17] and in assay [18]. Also, the result in assay [12] was inactive.

`COC(=O)NC(=S)Nc1ccccc1NC(=S)NC(=O)OC`: the concentration at half-maximal activity (AC50) in [1] is 26.1 µM (active); in assay [9], 41.6 µM (active); in assay [10] it was 29 µM (active); in assay [18], 28.7 µM (active); in assay [13], 73.9 µM (active); in assay [16], 26.3 µM (active). Moreover, the call in assay [2], in assay [3], in assay [4], in [6], in assay [7] and in assay [20] was inactive. The result in assay [8], in assay [17], in assay [11], in assay [12], in assay [14] and in [15] was inactive.
